Inconclusive results are not listed. Unmarked numbers belong to inactive results. The call rests on the fitted dose curve; in most records, active means well fitted curve in the direction sought with a large enough effect; inconclusive means small, poorly fitted or top-dose-only effect, or another doubt; inactive means no such curve, though single readings can be large or run the other way.
Experiment: Secondary Assay for Activators of Human Pyruvate Kinase M2 isoform - Cell Titer Glo Cytotoxicity for Probe SAR; further: % of control where 0% means no effect
Details: HeLa viability, CellTiter-Glo ATP luminescence, 24 h; series mostly up to 58.2 µM; activity change, negative = cytotoxicity: at the top concentration
Protocol: NIH Chemical Genomics Center [NCGC]
Matthew G. Vander Heiden, M.D., Ph.D. [Harvard Medical School, 77 Avenue Louis Pasteur, Boston, MA 02115]
We have identified a series of activators of the M2 isoform of human pyruvate kinase. The assay described here examines the cytotoxicity of these compounds by measuring the total ATP content of Hela cells after 24 hrs of exposure to compound.
500 Hela cells/ 4ul in media (DMEM with high glucose, 10% FBS, 1x Pen Strep, 1x NEAA) were dispensed into a white solid 1536-microwell plate with a Thermo Multidrop. The plates were incubated at 37 degrees Celsius for 24 hours. The cells were then treated with compounds using the Kalypsys pin tool, delivering 23 nl of test compounds and the control doxorubicin. The plates were then incubated for an additional 24 hours at 37 degrees C after which 4 ul of Promega Cell-Titer Glo was dispensed using the Thermo Multidrop. The plates were incubated at room temperature for 10 min before reading luminescence on the Perkin Elmer ViewLux with images collected with 2x binning and a 5 sec exposure time.

| Compound | activity change, negative = cytotoxicity [%] |
| --- | --- |
| Cc1ccc(-c2nc3cccc(C)n3c2Nc2ccc(F)cc2)o1 | -26 |
| O=C1CCc2cc(S(=O)(=O)Nc3cccc(-c4ccccc4)c3)ccc2N1 | -25.3 |
| Cc1ccc(NS(=O)(=O)c2ccc(N3CCCC3=O)cc2)cc1C | -23 |
| O=C1c2ccccc2C(=O)N1c1cccc2cnccc12 | -2.96 |
| O=C1c2ccccc2C(=O)N1c1cncc2ccccc12 | -5.97 |
| O=C1CCc2cc(S(=O)(=O)Nc3ccc(F)cc3)ccc2N1 | -16.1 |
| Cc1ccc(NS(=O)(=O)c2ccc3c(c2)CCCC(=O)N3)cc1C | -1.83 |
| Cc1ccc(NS(=O)(=O)c2cc3c(cc2N(C)C)CCC(=O)N3)cc1C | -16 |
| Cc1ccc2nc(-c3ccc(C)o3)c(NC3CCCC3)n2c1 | -16.7 |
| COc1cc(N2C(=O)c3ccccc3C2=O)c2ncccc2c1 | -21.8 |
| COc1ccc(-c2nc3ccccn3c2Nc2ccccc2C)cc1 | -7.85 |
| Cc1ccc(NS(=O)(=O)c2cc3c(cc2/C=C/c2ccccc2)NC(=O)CO3)cc1C | -22.7 |
| Cc1cccc(NS(=O)(=O)c2ccc3c(c2)CCC(=O)N3)c1 | -19.5 |
| O=C1c2ccccc2C(=O)N1c1ccc(O)cc1 | -5.26 |
| O=C1c2ccccc2C(=O)N1c1ccc2ccccc2n1 | -23.5 |
| O=C1CCc2cc(Cl)c(S(=O)(=O)Nc3ccc(Cl)c(Cl)c3)cc2N1 | -23.4 |
| Cc1cccc(OC2=NS(=O)(=O)c3ccccc32)c1 | 2.84 |
| Cc1cc(N2C(=O)c3ccccc3C2=O)no1 | -24 |
| O=C1CCc2cc(S(=O)(=O)Nc3cccc(Oc4ccccc4)c3)ccc2N1 | -9.43 |
| Cc1ccc(NS(=O)(=O)c2ccc3c(c2)CC(=O)N3C)cc1C | -16 |

| Compound | activity change, negative = cytotoxicity [%] |
| --- | --- |
| Cc1ccc(NS(=O)(=O)c2cc3c(cc2Cl)CCC(=O)N3)cc1Cl | -21.2 |
| Cc1ccc(NS(=O)(=O)c2ccc3c(c2)N(C)C(=O)CO3)cc1C | -26.7 |
| O=C1CCc2cc(S(=O)(=O)Nc3ccc(Cl)c(Cl)c3)ccc2N1 | -17.3 |
| COc1cccc(N2C(=O)c3ccccc3C2=O)c1 | 3.46 |
| Cc1ccc(NS(=O)(=O)c2ccc3c(c2)CCC(=O)N3)cc1F | -1.87 |
| CC(=O)Nc1cccc(S(=O)(=O)Nc2ccc(C)c(C)c2)c1 | 1.12 |
| O=C1CCc2cc([S+](=O)([O-])NC3CCOCC3)ccc2N1 | -1.14 |
| O=C1CCc2cc(S(=O)(=O)Nc3ccccc3-c3ccccc3)ccc2N1 | -19.6 |
| O=S1(=O)N=C(Oc2ccc(Cl)cc2)c2ccccc21 | 2.68 |
| O=C1c2ccccc2C(=O)N1Cc1cccnc1 | -7.71 |
| CSc1cc2c(s1)c1cnn(Cc3cccc(O)c3)c(=O)c1n2C | 1.75 |
| O=C1c2ccccc2C(=O)N1c1ccc(Cl)cc1 | -19.6 |
| COc1ccccc1NS(=O)(=O)c1ccc2c(c1)CCC(=O)N2 | -22.8 |
| Cc1ccc2nc(-c3ccc(C)o3)c(Nc3ccccc3)n2c1 | -26.6 |
| Cc1ccc(NS(=O)(=O)c2ccc3c(c2)CCC(=O)N3)cc1C | -10.7 |
| Cc1ccc(NS(=O)(=O)c2ccc(Cl)cc2)cc1C | -4.87 |
| Cc1ccc(NS(=O)(=O)c2ccc3c(c2)CCC(=O)N3)cc1Cl | -17.7 |
| Cc1ccc(N2C(=O)c3ccccc3C2=O)c(C)c1 | -18.8 |
| Cc1ccc(NS(=O)(=O)c2cc3c(cc2F)NC(=O)CC3)cc1C | -6.84 |
| Cc1ccc(NS(=O)(=O)c2cc3c(cc2C)OCC(=O)N3)cc1C | -12 |
